Results on 87 sequences are retold here after PMC10668032, “Altered binding affinity of SIX1-Q177R correlates with enhanced WNT5A and WNT pathway effector expression in Wilms tumor”.

In all, about 33,000 sequences were measured (“e-score”: median about -0.05, highest 2% from about 0.38 on). This is one part of a sample in which the highest values are shown more often than they occur.

The assay deals with T1, SIX1-Q177R homeodomain (human, UniProt Q15475 108-198, Q177R).
T1 sequence: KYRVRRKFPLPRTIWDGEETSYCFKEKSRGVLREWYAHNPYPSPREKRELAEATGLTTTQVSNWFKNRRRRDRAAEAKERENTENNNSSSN
Briefly: universal protein binding microarray; Universal all-10-mer PBM (8x60K, AMADID 030236), 300 nM GST-tagged protein, Alexa Fluor 488 anti-GST; buffer, salt, pH and temperature not stated (as in Berger); high values mean tight binding. Conditions: protein: ivt; tags: N-terminal GST; dsDNA, one strand shown. An outline of the steps: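 Binding was expressed as 8-mer E-scores calculated with the Universal PBM Analysis Suite. The GST-tagged homeodomains, made by in vitro transcription/translation, were applied in duplicate at 300 nM final concentration to universal 'all 10-mer' protein binding microarrays (8×60K format).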
Turning to ACCTAGAG, the binding signal was 0.175 ± 0.0492 E-score.
Under CACACACC stands 0.389 ± 0.0305 E-score; under TACCCGGA, 0.247 ± 0.00272 E-score.
With CGACACAG the figure was 0.251 ± 0.0668 E-score; with GTGTTAAA, 0.403 ± 0.0279 E-score; with AGGGAGTA, 0.178 ± 0.0384 E-score.
On to CACGAAAG, for which the binding signal amounted to 0.16 ± 0.0281 E-score.
Under CACCACTC stands 0.322 ± 0.00333 E-score; under CGTCCTAC, 0.182 ± 0.018 E-score; under AAGTGGTG, 0.337 ± 0.0139 E-score.
With CACACGGA the figure was 0.253 ± 0.0652 E-score.
With CGCAACAC the figure was 0.366 ± 0.00704 E-score; with GATCCCGA, 0.203 ± 0.0172 E-score; with GCGTGCTA, 0.151 ± 0.031 E-score.
As to AGGGGTAT, the binding signal amounted to 0.3 ± 0.0125 E-score.
With CGCACACC the figure was 0.395 ± 0.0298 E-score; with AGACACTC, 0.3634 ± 0.00141 E-score.
With GTACCCCA the figure was 0.247 ± 0.0214 E-score.
With ATGCACCA the figure was 0.165 ± 0.000877 E-score; with GGAACACA, 0.189 ± 0.0298 E-score; with CTCCCCGC, 0.168 ± 0.0157 E-score.
With ACCTATAC, the binding signal is 0.2048 ± 0.00123 E-score.
In the case of TCGATACA, the binding signal was 0.198 ± 0.0102 E-score.
Under GGTGCTAC stands 0.183 ± 0.00715 E-score; under ACTTACGC, 0.164 ± 0.00788 E-score; under AGTGTGCC, 0.159 ± 0.0249 E-score.
Under ACTGGGCG stands 0.192 ± 0.0152 E-score; under CCCCTGAG, 0.16 ± 0.00444 E-score; under AACACGAA, 0.305 ± 0.0107 E-score.
For the sequence CAGCACCC, the binding signal stood at 0.188 ± 0.00201 E-score.
In the case of AATCGACA, the binding signal was found to be 0.173 ± 0.025 E-score.
Under GGGTAGGA stands 0.213 ± 0.0147 E-score; under CACAACTG, 0.1786 ± 0.00129 E-score; under TATACCCA, 0.192 ± 0.0317 E-score.
With CGTATACG the figure was 0.153 ± 0.0218 E-score; with CTCCCGCA, 0.155 ± 0.0331 E-score; with GCGTAACA, 0.199 ± 0.0107 E-score.
Regarding ATCCCTAG, the binding signal turned out to be 0.154 ± 0.00215 E-score.
Consider TGTCCTAA, for which the binding signal stood at 0.241 ± 0.0454 E-score.
Under ACCACGTG stands 0.194 ± 0.00218 E-score; under ACGAACAC, 0.3992 ± 0.00182 E-score; under GCACCGAC, 0.225 ± 0.017 E-score.
With GTGTATCA the figure was 0.392 ± 0.0104 E-score; with ACGTGTGC, 0.16 ± 0.0249 E-score; with CACACCTG, 0.389 ± 0.0159 E-score.
Under TGCGAACA stands 0.158 ± 0.012 E-score; under CACTAACC, 0.17 ± 0.00501 E-score.
As to CCCCTCGA, the binding signal was 0.23 ± 0.0411 E-score.
With CCCCTCAC the figure was 0.203 ± 0.0371 E-score; with CCGATCCC, 0.221 ± 0.00253 E-score.
With TGTATCAA the figure was 0.158 ± 0.0316 E-score.
Under AGAAGGGG stands 0.223 ± 0.00875 E-score; under ACACTCAC, 0.39 ± 0.00873 E-score; under CTGTGTTC, 0.175 ± 0.0413 E-score.
Take CGGTGTCA: the binding signal was 0.4918 ± 0.00175 E-score.
With AGTGTCAG the figure was 0.4435 ± 0.00254 E-score; with CACCCGGA, 0.388 ± 0.0297 E-score; with GGGTGGTA, 0.194 ± 0.0128 E-score.
Under TCGTGTAA stands 0.434 ± 0.0291 E-score.
With CCTGACCC the figure was 0.159 ± 0.0403 E-score; with CACCACCG, 0.3551 ± 0.000962 E-score.
For CACGTGAC, the binding signal is 0.258 ± 0.0152 E-score.
Under CAGACACC stands 0.456 ± 0.0151 E-score; under CTTGATAC, 0.195 ± 0.0457 E-score.
ACGTGCTC: the binding signal was determined as 0.215 ± 0.0224 E-score.
With GGGTTCAC the figure was 0.184 ± 0.0552 E-score; with CTCGATCC, 0.201 ± 0.00608 E-score; with ACCAACGC, 0.246 ± 0.0108 E-score.
With CTGGGGTA the figure was 0.194 ± 0.0256 E-score.
With AGGTGACT the figure was 0.165 ± 0.006 E-score; with ACCAGATA, 0.162 ± 0.0127 E-score; with ACACAAAG, 0.236 ± 0.0826 E-score.
With AATAAACA, the binding signal worked out at 0.218 ± 0.0334 E-score.
Turning to CTAGACAC, the binding signal came to 0.393 ± 0.0124 E-score.
With AGTGACTC the figure was 0.193 ± 0.0365 E-score; with CCGGATCA, 0.176 ± 0.0156 E-score; with CCTGGGTA, 0.164 ± 0.00425 E-score.
With ACACTGGC the figure was 0.379 ± 0.00546 E-score.
Turning to GCTGTGGA, the binding signal was determined as 0.17 ± 0.0188 E-score.
With AACCGTGT the figure was 0.3792 ± 0.0033 E-score.
Take CCCCTCTA: the binding signal stood at 0.2508 ± 0.000354 E-score.
Under CGGGTGGA stands 0.173 ± 0.033 E-score; under AGGTGTTC, 0.457 ± 0.00831 E-score.
Under ATATATAC stands 0.154 ± 0.00578 E-score.
With GGTGTTTA the figure was 0.4563 ± 0.00286 E-score; with GTGTTGAA, 0.396 ± 0.00711 E-score; with GGTAACAC, 0.432 ± 0.00841 E-score.
